In the library only some 3.6% were active in any assay of this set; here they are far more common.
Pf apPOL inh: Pf-apPOL DNA polymerase inhibition; Recombinant Pf-apPOL, molecular beacon fluorescence, 1.5 h; inhibition, % at 10 µM; hit rate 0.25% among 210,000; AID 1794808
mHTT-CaM PPI inh: inhibitors of human mutant huntingtin-calmodulin interaction. AID 1671202. hit rate 3.6% among 190,000. AlphaScreen His-mHTT/GST-CaM binding, luminescence. inhibition, % at 15 µM. P42858;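 also: 0% = both proteins with DMSO and 100% = one protein alone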
* = called active by the depositor; nt = no result shown. Rule as the data show it: active = inhibition above about 50%; inactive = the rest.

SMILES	Pf apPOL inh	mHTT-CaM PPI inh
COc1cc(C(=O)N2CCC(CC(=O)NCc3ccccc3)CC2)cc(OC)c1OC	-3	2
COc1ccc(OC)c(C2Nc3ccc4ncccc4c3C3=C2C(=O)CC(C)(C)C3)c1 (centres undefined)	0	42
CCc1nc2c(o1)NC(N)=C(C#N)C21CCN(C)CC1	nt	-1
Oc1ccc(Cl)cc1C1=NNC(c2cccs2)C1 (centres undefined)	-1	52*
COc1c(Cl)cc(/C=C2\C(=O)NN(c3ccccc3)C2=O)cc1Cl	-6	96*
Cn1c(C2CCN(S(=O)(=O)Cc3ccc(F)cc3Cl)C2)nc2ccncc21 (centres undefined)	3	6
COc1ccc(/C=C2\SC(=O)N(c3ccccc3OC)C2=O)cc1	-4	4
O=S(=O)(c1ccc(F)c(F)c1)N1CCC(c2noc(-c3ccc(F)cc3)n2)CC1	-7	-6
CC1(C)CC(=O)C2=C(C1)Nc1ccccc1NC2c1ccccc1 (centres undefined)	1	-2
CCOC(=O)N1CCc2nn(CC(=O)Nc3c(C)cc(C)cc3C)c(=O)cc2C1	-4	0
COc1ccccc1NC(Nc1ccccc1OC)=C(/C=C(\Cl)[N+](=O)[O-])[N+](=O)[O-]	7	73*
COc1ccc(C)cc1NC(=O)N1CC=C(c2cn(C(C)C)c3ncccc23)CC1	-4	53*
CCn1c(N2CCC(C(=O)Nc3ccc(OC)c(OC)c3)CC2)cc(=O)n(C)c1=O	-1	62*
CCOc1ccc2cccc(NC(=O)c3cc(OC)c(OC)c(OC)c3)c2n1	7	-3
Cc1ccc(CN(Cc2cccnc2)C(=O)Nc2ccc(Cl)c(Cl)c2)cc1	-15	81*
O=C(Nc1cc(Cl)ccc1O)c1cc2n(n1)C(C(F)(F)F)CC(c1ccc(Cl)cc1)N2 (centres undefined)	-3	89*
Cc1ccc(/C=C(\C#N)c2[nH]nc(N)c2C#N)cc1	-1	31
CCCC(=O)N1CCc2c(c(C(=O)NCc3ccccc3)nn2C)C1	-9	0
CC(C)=CC1C(CN)C1(C)C (centres undefined)	-5	96*
Oc1c(C=NC2CCCCC2)[nH]c2ccc(Br)c(Cl)c12	9	76*
COc1ccc(NC(=O)c2ncn[nH]2)cc1	2	-1
O=C(NCCN1CCCC1)C1CCN(c2ncccc2-c2nc(-c3ccccc3)no2)CC1	-2	6
Cc1cccc(-n2cc(C3CCN(C(=O)C4CCCC4)CC3)cn2)c1	-3	-10
Cc1ccc(C)c(Cc2c(C)nc3c(C(=O)NC(C)C)cnn3c2C)c1	-9	79*
CC(=O)c1ccc(NC(=O)c2ccc3nc(-c4ccco4)c(-c4ccco4)nc3c2)cc1	-4	100*
SMILES	Pf apPOL inh	mHTT-CaM PPI inh
CCc1ccc(S(=O)(=O)N2CCN(Cc3nc4ccccc4[nH]3)CC2)s1	-52	100*
COc1cccc(NC(=O)c2c(I)cnn2C)c1	-11	-2
Cc1cc([N+](=O)[O-])nn1CCCC(=O)Nc1cc(Oc2ccc3c(c2)CCC3)cc([N+](=O)[O-])c1	5	6
CCOc1ccccc1NC(=O)N1CC(CC)Oc2ccccc21 (centres undefined)	-4	-49
CCN(C(=O)c1coc(=O)c2ccccc12)c1ccc(C)c(C)c1	-6	-3
COc1cccc2sc(N(Cc3ccco3)C(=O)c3cc(C)nn3C)nc12	-5	-13
Cc1cc(C(=O)Nc2ccccc2)c(C)o1	-9	5
CC(C)(C)c1ccc(OCC(O)CN2CCN(Cc3ccc4c(c3)OCO4)CC2)cc1 (centres undefined)	-1	24
Cn1cc(CCC(=O)NC2CCCCC2)c2ccccc21	-13	15
COc1ccc(OC)c(C2Oc3c(OC)cccc3C3CC(c4cccs4)=NN32)c1 (centres undefined)	-13	2
COc1ccc(NCN2C(=O)C3CCCCC3C2=O)cc1 (centres undefined)	-2	7
COc1cc2c(cc1OC)C(C(=O)N(C)C1CCCCC1)C(c1cccnc1)N(C)C2=O (centres undefined)	-5	-3
O=C(c1ccc(Cn2c(=O)[nH]c3ccccc3c2=O)cc1)N1CCc2ccccc2C1	-6	60*
COc1ccccc1N1C(=N)S/C(=C\c2ccc(Br)c([N+](=O)[O-])c2)C1=O	-8	57*
Cn1c(=O)n(C)c2cc(Br)c(Br)cc21	nt	-2
Cc1cccc(-c2cc3n(n2)CCCN(C(=O)c2ccncc2)C3)c1	-2	11
Cc1ccc(C(=O)Nc2nnc3ccccn23)cc1	-8	24
COc1ccc(NC(=O)c2c(NCc3ccccn3)sc3c2CCC3)cc1	-17	59*
CC1(C)Nc2ccc(C(c3ccccc3)(c3ccccc3)c3ccccc3)cc2-c2c1ssc2=S	nt	4
COc1cccc2cc(C(=O)Nc3ccc(N4CCCN(C(=O)C5CC5)CC4)cc3)oc12	4	61*
CCCCc1ccc(N=Cc2nc(-c3ccc([N+](=O)[O-])cc3)oc2O)cc1	1	-1
CC(=O)Nc1nonc1N1C(=N)S/C(=C\c2ccc(-c3cccc(C(F)(F)F)c3)o2)C1=O	-13	56*
COc1ccc(-c2cc3nc4c(c(=O)n3[nH]2)CN(C(=O)c2n[nH]c3ccccc23)CC4)cc1	17	28

Source: PubChem
